Screen size: about 4,100 compounds; about 1,600 (39%) were called active. About 25% were inconclusive and are not listed. The list shows a part of the results. Values without a mark were called inactive. Calls follow the shape of the dose curve; as a rule, active = well fitted inhibition curve with a large enough effect; inconclusive = small, poorly fitted or top-dose-only effect; inactive = no such curve, though single readings can be large or run the other way.
Experiment: qHTS Validation assay for Inhibitors of Plasmodium falciparum Dd2 growth in vitro; also: nearly all actives have a fitted effect of over 70% in size
Details: P. falciparum Dd2 in RBCs, SYBR Green growth, 72 h; series mostly up to 28.7 µM; activity change, negative = inhibition: at the top concentration
Description: Malaria, a parasitic disease spread to humans through the bite of a Plasmodium infected Anopheles mosquito, continues to be a global health burden affecting millions of people, with an estimated 228 million cases and 405,000 deaths in 2018. Concerns about safety and limitations of current antimalarial treatments strongly emphasize the need to develop new therapeutic options. The scarce number of chemotypes and validated drug targets with efficacy against the liver stage, have hindered development of new antimalarials. To address this, a chemoprophylactic drug discovery effort was conducted through a combined phenotypic high-throughput asexual blood stage and liver stage screen, providing a robust foundation to identify liver-stage active lead chemotypes. Compounds were initially screened against Plasmodium falciparum Dd2 strain parasites using a in vitro SYBRGreen-1 based 72 hr proliferation assay to identify novel chemotypes to advance to liver stage assays. NIH/NCATS Early Translation Branch Assay Submitter (PI): Anton Simeonov Ph.D.
[…] Assay Protocol: PROTOCOL TABLE (as described by Inglese et al., 2007) SEQUENCE No. (e.g., 1, 2, 3, etc.); PARAMETER (e.g., Cells, Incubation, Reagent, etc.); VALUE; DESCRIPTION SEQUENCE, Parameter, Description 1; Reagent; 3 uL complete malaria growth medium, 1536 TC treated Black clear bottom plate 2; Controls; 23 nL positive control artesunate (300 nM final) to column 1; Neutral control DMSO to columns 2-4 3; Compound; 23 nL of compounds in dose response concentration (29 uM to 0.5 nM final) 4; Reagent; 5 uL malaria infected red blood cells (2.5% hematocrit final, 0.3% parasitemia 5; Time; 72 hours at 37C (5% O2, 5% CO2, 90% N2; 95% Rh) 6; Reagent; 2 uL lysis buffer/SYBRGreen-1, 25 sec shake immediately following dispense 7; Time; ~16 hours at 37C (5% O2, 5% CO2, 90% N2; 95% Rh) 8; Detector; EnVision (PerkinElmer) bottom read at 485/14nm excitation and 535/25 nm emission NOTES (numbers refer to sequence above): 1; Complete Malaria Growth Media: 1X RPMI-1640 w/L-glutamine, 5.5g/L Albumax II, 367 uM Hypoxanthine, 25 mM HEPES, 0.25% Sodium Bicarbonate, 35 uM Gentamicin sulfate 2; Controls were added using the Kalypsis Pintool (Wako USA) equipped with 1536 pinhead 3; Compounds were added in a 7-point, titration with a high final concentration of 29 uM by Pintool from seven inter-plate titrations of library plates and two DMSO control plates at the beginning and end (see Yasgar et al., 2008). 4; Red blood cells infected with Plasmodium falciparum Dd2 parasites were used. 6; Lysis buffer: 20 mM Tris-HCl, 10 mM EDTA, 0.16% Saponin, 1.6% Triton-X, 10X SYBR Green. REFERENCE: Inglese J, Shamu CE, Guy RK. 2007. Reporting data from high-throughput screening of small-molecule libraries. Nat Chem Biol. doi:10.1038/nchembio0807-438 Yasgar A, Shinn P, Jadhav A, Auld D, Michael S, Zheng W, Austin CP, Inglese J, Simeonov A. 2008. Compound Management for Quantitative High-Throughput Screening. J Lab Autom 13:79-89. doi:10.1016/j.jala.2007.12.004
For `COc1cccc(C(NC(C)=O)c2ccc3cccnc3c2O)c1` (stereo not given), the Potency was 4.22 µM (active).
For `COc1ccc(C(=O)N2CCC(C3CCN(S(C)(=O)=O)CC3)C2)c(OC)n1` (stereo not given), the “activity change, negative = inhibition” value was 4.48%.
In the case of `CCOC(=O)Cn1c(=NC(=O)C2CC2)sc2c(C)cc(C)cc21`, the “activity change, negative = inhibition” value is reported as -25.1%.
In the case of `Cc1ccc(CCNC(=O)C2CCN(C(=O)c3cc4c(=O)[nH]c(C)cn4n3)CC2)cc1`, the “activity change, negative = inhibition” value is reported as 7.15%.
In the case of `Cc1cc(NC2CCCCC2)nc(NCc2ccccc2)n1`, the Potency is reported as 16.8 µM (active).
In the case of `CCN(CC)c1ccc(-n2nc3cc(C)c(NC(=O)c4ccccc4F)cc3n2)cc1`, the “activity change, negative = inhibition” value is reported as -28.1%.
In the case of `COc1ccc2cc3cc(C(=O)NCCC(C)C)oc3nc2c1`, the “activity change, negative = inhibition” value is reported as 61.6%.
For `O=C(N[C@H](c1ccccn1)C1CC(O)C1)c1cc(=O)n(-c2ccccc2)[nH]1` (stereo not given in full), the Potency was 9.44 µM (active).
For `COc1ccc(NC(=O)c2ccc(-c3nnc4ccc(NC(=O)C5CC5)cn34)cc2)cc1`, the Potency was 2.66 µM (active).
With `O=S(=O)(c1ccc2ccccc2c1)N1CCN(C(=S)Nc2ccccc2F)CC1` the Potency was 4.22 µM (active).
In the case of `Cn1cc(C(=O)NCC2CN([S+](=O)([O-])c3ccccc3Cl)CC23CN(c2ccccc2)C3)cn1` (stereo not given), the “activity change, negative = inhibition” value is reported as -15.3%.
For `CCc1ccc(NC(=O)N2CC(C(=O)N(C)C)C3(CCOCC3)C2)cc1` (stereo not given), the “activity change, negative = inhibition” value was 2.4%.
With `CCN1CCCC1CNc1ncnc2c1[nH]c1ccc(Cl)cc12` (stereo not given) the Potency was 2.99 µM (active).
For `Cc1ccc(S(=O)(=O)NC(=O)Nc2ccc(N(C)C)cc2)cc1`, the Potency was 1.33 µM (active).
In the case of `O=C(Nc1ccc([N+](=O)[O-])cc1)Nc1ccc(OC(F)F)c(Cl)c1`, the Potency is reported as 2.66 µM (active).
For `CCCC1=[N+](CC)CCn2c(C)ccc21`, the “activity change, negative = inhibition” value was -15.7%.
In the case of `O=C1NC(=NC2CCCC2)C2(CCN(Cc3ccsc3)C2)N1c1cccnc1` (stereo not given), the “activity change, negative = inhibition” value is reported as -11.2%.
In the case of `O=C(Nc1ccncc1)Nc1ccc(Cl)cc1`, the Potency is reported as 10.6 µM (active).
In the case of `Oc1ccc(CN2CC(CNc3ccccc3)C3(C2)CN(c2ccccc2)C3)cc1` (stereo not given), the Potency is reported as 0.611 µM (active).
For `CN(C)c1ncc([N+](=O)[O-])cc1C(F)(F)F`, the “activity change, negative = inhibition” value was 19.7%.
For `O=C(c1cnn2c(C(F)F)cc(-c3ccccc3)nc12)N1CCCCC1c1cccnc1` (stereo not given), the Potency was 8.41 µM (active).
With `COc1cccc(NC(=O)c2cccc3c(=O)c4c([nH]c23)CCCC4)c1` the Potency was 2.99 µM (active).
For `Cc1ccc(S(=O)(=O)N2CCN(C(=S)NCc3ccc4c(c3)OCO4)CC2)cc1`, the Potency was 2.37 µM (active).
For `CCC(C)NC(=O)N1CC(c2nc(CCOCC3CCOCC3)no2)C1` (stereo not given), the “activity change, negative = inhibition” value was 22.5%.
With `CCCCCCSc1ccc([C@H]2N[C@@](Cc3ccccc3)(C(=O)OC)[C@H]3C(=O)N(C)C(=O)[C@@H]23)cc1` the Potency was 4.73 µM (active).
With `O=C(c1ccccc1-c1ncc[nH]1)N1CC[C@@H](c2ccc3c(c2)OCO3)[C@H](O)C1` the “activity change, negative = inhibition” value was 12.5%.
With `Cc1csc2nc(COc3ccc(NC(=O)c4ccccc4F)cc3)cc(=O)n12` the “activity change, negative = inhibition” value was 26.8%.
In the case of `COc1ncccc1-c1nc(-c2c(C)noc2C)cc2c1cc(-c1ccccc1)n2C`, the Potency is reported as 13.7 µM (active).
For `O=C(c1ccc(C(F)(F)F)cc1)N1CCC2(CC1)C(=NC1CCCCC1)NC(=O)N2c1cc(F)cc(F)c1`, the “activity change, negative = inhibition” value was -25.9%.
For `O=C(/C=C/c1ccccc1)Nc1cccc(C(=O)O)c1`, the “activity change, negative = inhibition” value was 36.5%.
In the case of `CCCCc1ccc(NC(=O)CSC2=C(C#N)C(c3ccco3)C3=C(CCCC3=O)N2)cc1` (stereo not given), the “activity change, negative = inhibition” value is reported as -11.9%.
For `CCOC(=O)c1c(C)oc2c1C(=O)c1ccccc1C2=O`, the Potency was 0.422 µM (active).
In the case of `O=C1Nc2ccc(-c3cccc(C(F)(F)F)c3)cc2C(=O)N2CCN(C(=O)c3ccccc3)C[C@H]12`, the “activity change, negative = inhibition” value is reported as -28.5%.
For `CC(=O)Nc1cccc(-c2cc(C(=O)NCc3c(C)cc(C)[nH]c3=O)c3c(c2)N(C(C)C)CCO3)c1`, the Potency was 9.44 µM (active).
For `O=C(Nc1ccccc1F)N1CCCCCC1c1nc(-c2cccnc2)no1` (stereo not given), the “activity change, negative = inhibition” value was 23.3%.
With `CCOC(=O)c1noc2nc(C)n(CC(=O)NC(C)CC)c(=O)c12` (stereo not given) the “activity change, negative = inhibition” value was 15.7%.
With `CCn1c(=N)n(CC(O)c2cccs2)c2ccccc21` (stereo not given) the “activity change, negative = inhibition” value was -26.2%.
With `COc1ccc2c(c1)CCc1c-2n[nH]c1C(=O)N1CCc2c(nc3cc(-c4ccccc4)[nH]n3c2=O)C1` the “activity change, negative = inhibition” value was 18.7%.
With `COc1ccc(-c2nc3ccccc3s2)cc1NC(=O)c1cc2ccccc2o1` the “activity change, negative = inhibition” value was -22%.
With `COc1ccc(C)cc1NCc1cc(=O)oc2cc(-c3ccccc3)c(O)cc12` the Potency was 5.31 µM (active).
In the case of `CCOc1ccc(NC2=C(OC)C(=O)c3ccccc3C2=O)cc1`, the Potency is reported as 0.376 µM (active).
For `COc1ccc(C(=O)N2CCC(n3c(C)cnc3-c3ccccc3)CC2)c(OC)c1`, the “activity change, negative = inhibition” value was -11.3%.
With `NS(=O)(=O)c1ccc(NC(=O)CN2C(=O)COc3ccc(Cl)cc32)cc1` the “activity change, negative = inhibition” value was 13.6%.
For `Cc1ccc(Cc2nc3ccccc3nc2SCC(=O)N2CCN(c3ccccc3)CC2)cc1`, the “activity change, negative = inhibition” value was 20.1%.
With `Cc1noc2c(NC3CCN(C)CC3)cc(-c3cccc(C(F)(F)F)c3)nc12` the Potency was 13.7 µM (active).

— PubChem BioAssay AID1347416 (National Center for Advancing Translational Sciences (NCATS), 2020)
% is scaled to controls: 0 for no effect and ±100 for the full control effect; potency is read from the fitted curve at half-maximal effect.
